# The list is not random: actives were taken first. Their share in the collection is about 6.1%.
# ERG-DNA inh: qHTS for Small Molecule Inhibitors of the ERG Ets/DNA interaction; fluorescence polarization, His-ERG Ets domain / labelled DNA; Potency, µM (series often up to 76.9 µM), for inactives: top-dose FP activity, negative = inhibition, hits mostly inhibitors; Transcriptional regulator ERG (Homo sapiens), P11308; actives 0.028% (n = 370,000); active = well fitted inhibition curve with a large enough effect in the polarisation, with a control signal flat; inconclusive = small, poorly fitted or top-dose-only effect, or effect the other way, or a change in a side signal; inactive = no such curve, though single readings can be large or run the other way; the % refers to the polarisation;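 note: polarization taken with two DNA probes labelled with fluorescein and Texas red; potency is the fitted concentration of half-maximal effect; % of control where 0% means no effect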
# Target sequence (P11308 whole entry, looked up, the tested form may be a part): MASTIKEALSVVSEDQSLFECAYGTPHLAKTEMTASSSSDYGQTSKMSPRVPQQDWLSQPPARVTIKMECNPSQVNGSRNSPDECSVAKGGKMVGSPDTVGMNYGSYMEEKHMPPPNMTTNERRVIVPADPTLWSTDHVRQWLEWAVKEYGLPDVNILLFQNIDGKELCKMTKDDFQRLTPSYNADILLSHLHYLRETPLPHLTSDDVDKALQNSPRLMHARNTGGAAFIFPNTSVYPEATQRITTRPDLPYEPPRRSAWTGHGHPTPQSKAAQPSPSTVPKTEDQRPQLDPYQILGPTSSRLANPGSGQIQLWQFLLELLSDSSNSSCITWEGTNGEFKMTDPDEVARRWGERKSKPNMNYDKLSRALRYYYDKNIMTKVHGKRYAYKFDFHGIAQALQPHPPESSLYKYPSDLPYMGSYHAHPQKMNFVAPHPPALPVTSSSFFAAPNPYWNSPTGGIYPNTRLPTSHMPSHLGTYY
#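 His-tagged ERG Ets domain (1 uM in the protein solution; 300mM KCl, 50mM Tris-HCl, 1mM EDTA, 1mM DTT, pH 7.5) received compound, then a probe mix of 5 nM fluorescein-DNA and 100nM Texas-615-DNA. Fluorescence polarization was read for both dyes.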
# D1 PAM: Potentiators of Human D1 Dopamine Receptor: qHTS. D(1A) dopamine receptor (Homo sapiens), P21728. HEK293 TREx D1 cells, calcium flux, dopamine EC20 potentiation. potentiation, % at 10 µM. actives 0.036% (n = 360,000). AID 504651, 2011; in the data active = potentiation above about 30%; note: 0% is about no effect
# D1 antagonist: Antagonist of Human D 1 Dopamine Receptor: qHTS. activity change, negative = inhibition, % at 10 µM. AID 504652, 2011. D(1A) dopamine receptor (Homo sapiens), P21728. actives 3.2% (n = 360,000). HEK293 TREx D1 cells, calcium flux, dopamine EC80; active compounds read low; in the data active = activity change below about -30%; note: % is set by controls: 0 for no effect and ±100 for the full control effect
#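 Tetracycline-induced HEK293 T-REx cells with force-coupled D1 receptor were loaded with a no-wash calcium dye. Compound was added after a 10 s baseline and read kinetically for 180 s; EC80 dopamine was then added and calcium flux followed another 180 s.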
# D1 ag: Allosteric Agonists of the Human D1 Dopamine Receptor: qHTS | activation, % at 2 µM | AID 504660, 2011 | HEK293 T-REx D1 cells, calcium flux, agonist mode | D(1A) dopamine receptor (Homo sapiens), P21728 | actives 1% (n = 360,000); in the data active = activation above about 30%; note: 0% is about no effect
#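 Inducible HEK293 T-REx D1 cells, force-coupled to calcium signalling, were plated at 4000 cells/well with tetracycline and held overnight at 30 C. After no-wash calcium dye loading, compound-evoked calcium rise over 180 s flagged agonists.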
# DRD3 antagonist: qHTS of D3 Dopamine Receptor Antagonist: qHTS; D3R cells, DiscoveRx beta-arrestin luminescence, antagonist mode; active compounds read low; max response, negative = inhibition, %; D(3) dopamine receptor (Homo sapiens), P35462; AID 652054, 2013; actives 2.5% (n = 360,000); in the data active = max response below about -50%; inconclusive = no clear call, values can overlap the other calls; note: % is set by controls: 0 for no effect and ±100 for the full control effect
#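 Cells expressing the human receptor were seeded at 1500 cells/well, incubated overnight at 37 degrees C in 5% CO2, then exposed to library compounds with dopamine controls for 90 minutes at 37 degrees C before luminescent detection.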
# DRD3 agonist: qHTS of D3 Dopamine Receptor Agonist: qHTS; max activation, %; D3R DiscoveRx beta-arrestin cells, luminescence, 90 min; AID 652048, 2013; actives 0.58% (n = 410,000); in the data active = max activation above about 30%; note: 0% is about no effect
#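 Agonist-mode cell screen: cells plated at 1500/well and incubated overnight at 37 °C, then exposed to library compounds for 90 min at 37 °C. Detection reagent was added for 30–60 min at room temperature, and luminescence was read.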
# * = called active by the depositor; ? = inconclusive; . = no result given; ! = a repeat was not active.
SMILES,ERG-DNA inh,D1 PAM,D1 antagonist,D1 ag,DRD3 antagonist,DRD3 agonist
CN1CC=C(c2c[nH]c3ccccc23)CC1,-1.6%,-1.4,-0.8,3.9,-84.6*,-15.8
CCN(CC)c1ccc(C=C2C(=O)N(C)C(=S)N(C)C2=O)o1,85.7%,-0.4,-9.8,50.2*,-16.9,-10.9
O=C(c1ccc2c(c1)OCO2)C1CCCN(CC2CCCCC2)C1 (stereo unspecified),-4.4%,-4.0,-5.8,0.3,-82.8*,-26.2
COc1ccccc1OCC(=O)N1CCN(Cc2ccc3c(c2)OCO3)CC1,-3.8%,-4.5,-1.0,1.4,-2.0,-2.0
Cc1cc(C)c(NC2=NCCS2)cc1C,.,.,.,.,-15.6,-3.5
COc1ccccc1N1CCN(Cc2ccc(Br)cc2)CC1,-4.7%,9.2,-29.0,1.9,-109.7*,-5.3
O=[N+]([O-])c1cccc(CCl)c1,2.8%,-5.0,.,-0.6,-116.9*,-96.6
O.O.O.O=C([O-])C(O)C(O)C(=O)[O-].O=C([O-])C(O)C(O)C(=O)[O-].[K+].[K+].[Sb].[Sb] (stereo unspecified),.,.,.,.,.,-10.6
COc1ccc(CC(=O)N(C)C2CCCN(Cc3ccccc3F)C2)cc1OC (stereo unspecified),-0.4%,-2.8,25.1,6.6,-16.5,-3.2
Clc1ccccc1CN1CCN(c2ccccc2)CC1,-25.3%,2.7,-10.1,-1.3,-25.7,-17.4
CCN(CC)c1ccc(/C=C2\C(=O)NC(=S)N(C)C2=O)o1,37.9%,-4.5,0.0,64.7*,?,-8.3
CC(=O)OCC[N+](C)(C)C,-11.5%,2.1,16.7,46.3*!,?,4.6
COc1ccccc1CN1CCNCC1,.,.,.,.,-6.4,-5.2
CC1C(c2ccccc2)OC(=O)N1C (stereo unspecified),3.9%,.,.,.,-18.8,0.6
COc1ccccc1N1CCN(Cc2c(F)cccc2F)CC1,-8.5%,-4.3,14.3,-0.3,-68.5*,-30.7
COC(=O)C1=C(c2cccc(Cl)c2)C[C@@H]2CC[C@H]1N2C(=O)NCC1CC1,-3.4%,0.4,70.1,0.4,-20.1,-6.4
Nc1ccc(N2CCN(Cc3ccccc3Cl)CC2)c(Cl)c1,-6.2%,-2.6,-8.4,8.2,-57.4*,-18.8
CCn1c(O)c(C=Nc2ccc(N3CCOCC3)cc2)c(=O)n(CC)c1=S,-10.9%,-4.3,-3.5,98.9*,-4.3,-1.3
COc1cccc(N2C(=O)/C(=C/c3ccc(C)o3)C(=O)NC2=S)c1,-3.2%,7.7,0.8,2.4,-4.0,2.9
O=C(c1cccn2c(=O)c3ccc(Cl)cc3nc12)N1CCC2(CC1)OCCO2,4.1%,-0.4,-15.6,2.0,0.7,2.1
Clc1cccc(Cl)c1CN1CCN(c2ccccc2)CC1,.,7.8,7.9,1.8,?,-13.5
COc1ccc(CC(C)NCCC(c2ccccc2)c2ccccc2)cc1 (stereo unspecified),8.9%,-2.0,-2.9,43.3*,?,-19.9
Cc1cccc(C)c1N1CCN(c2c(C)cccc2C)CC1,10.7%,-2.0,1.5,1.1,-4.7,-5.1
COc1cccc(C2CCN(CC(=O)Nc3cc(Cl)ccc3OC)CC2O)c1 (stereo unspecified),20µM*,-8.3,3.2,3.9,-9.8,10.4

# Bioassay records deposited in PubChem by National Center for Advancing Translational Sciences (NCATS).
